A selection: hits, their analogues and other compounds. The true share with any hit is near 4.8%.
Wee1 degr inh: blocks degradation of human Wee1 kinase | P30291 | HeLa Luc-Wee1K328M stability, luciferase luminescence; 100% = proteasome inhibitor MG132 effect | reporter increase, % at 5 µM | 220,000 compounds, 1.2% hits | AID 1321;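 active = activation above the mean of all tested compounds plus 3 SD, set per screening run, cut at about 8.8% in these data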;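 also: cells exposed to compound for 20 h before luminescence read; 0% = DMSO alone and 100% = MG132 at 30 µM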
Target sequence (P30291 whole entry K328M): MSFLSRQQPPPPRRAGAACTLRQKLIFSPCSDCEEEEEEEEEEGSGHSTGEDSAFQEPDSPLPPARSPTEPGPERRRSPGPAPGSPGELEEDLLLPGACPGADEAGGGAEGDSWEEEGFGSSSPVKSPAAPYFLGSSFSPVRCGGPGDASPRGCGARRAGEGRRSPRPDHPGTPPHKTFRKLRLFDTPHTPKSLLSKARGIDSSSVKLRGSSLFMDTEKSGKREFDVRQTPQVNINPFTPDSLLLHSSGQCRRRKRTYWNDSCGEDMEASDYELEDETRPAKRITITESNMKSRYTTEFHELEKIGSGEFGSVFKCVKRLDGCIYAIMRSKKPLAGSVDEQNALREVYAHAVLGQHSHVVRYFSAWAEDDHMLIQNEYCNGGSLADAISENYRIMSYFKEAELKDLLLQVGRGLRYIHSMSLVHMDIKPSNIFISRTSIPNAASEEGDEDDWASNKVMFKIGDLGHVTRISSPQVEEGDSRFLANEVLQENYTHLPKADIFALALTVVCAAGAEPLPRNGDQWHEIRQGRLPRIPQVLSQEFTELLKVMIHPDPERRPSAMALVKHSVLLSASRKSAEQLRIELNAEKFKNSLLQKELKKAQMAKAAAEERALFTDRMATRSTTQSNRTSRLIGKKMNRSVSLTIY
APP transl inh: APP translation inhibition; inhibition, % at 2 µM; 190,000 compounds, 0.82% hits; SH-SY5Y APP 5'UTR-luciferase reporter, luminescence;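 active = inhibition above a set limit, derived from the sample mean plus 3 SD, cut at about 45% in these data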
NF-kB neuron act: compounds increasing NF-kB expression in human neuronal cells. fold change at 12.5 µM. AID 1239. 190,000 compounds, 1.6% hits. NF-kB reporter expression; active compounds read high; in the data active = fold change above about 3.3
APP 5'UTR act: activates APP 5'UTR luciferase reporter. SH-SY5Y APP 5'UTR luciferase reporter, luminescence; zero percent = DMSO vehicle wells. AID 1276. activation, % at 2 µM. 190,000 compounds, 1% hits;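 active = activation above a set limit, based on mean plus 3 SD of controls, cut at about 140% in these data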
Hsp70 act: switches on Hsp70 transcription. HeLa Hsp70 promoter luciferase reporter, luminescence; scaled: vehicle 0, proteasome-inhibitor control 100%. activation, % at 10 µM. 200,000 compounds, 0.04% hits;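 active = activation above the mean across all tested compounds plus 3 SD, cutoff set per campaign, cut at about 5.5% in these data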;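 also: 100% = MG132 at 30 µM as the positive control and 0% = DMSO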
STAT1 activator: increases IFN-gamma driven STAT1 reporter signal | NIH 3T3 STAT1-luciferase reporter, luminescence; 100% = IFN-gamma alone, no compound | activation (% of control), % at 5.5 µM | 200,000 compounds, 2.6% hits | AID 932;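 active = activation above the screen-wide mean activation plus 3 SD, cut at about 130% in these data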;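 also: raw ratio to IFN-gamma control signal so 100% means no change and 0% no light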
STAT1 act conf: confirmation of STAT1 signaling activators. shares compounds with STAT1 activator. NIH 3T3 STAT1-luciferase reporter, IFN-gamma potentiation, luminescence; 100% = IFN-gamma EC80 alone, no compound. activation (% of control), % at 5.7 µM. 1,200 compounds, 97% hits;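 active = activation above a set limit carried over from the earlier primary STAT1 screen, cut at about 140% in these data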;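 also: simple ratio to median IFN-gamma plus DMSO wells so 0% means no light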
NFkB act: activates NF-kappaB, counter-screen to STAT1 activators | shares compounds with STAT1 activator | HEK293T NF-kB luciferase reporter, TNF-alpha stimulated, luminescence; 100% = TNF-alpha with vehicle only | activation (% of control), % at 5.7 µM | 1,200 compounds, 43% hits;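 active = activation above the mean of solvent-only control wells plus 3 SD, set per campaign, cut at about 130% in these data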;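 also: TNF-alpha given at a submaximal dose yielding about 80% of full reporter signal; values are well signal over median control so 100% means no change and 0% no light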
STAT3 act STAT1c: counter-screen for STAT1 activators: human STAT3 activation | shares compounds with STAT1 activator | U3A cells STAT3-luciferase reporter, IL-6, luminescence; cells lack STAT1; 100 = IL-6 alone, no compound effect | activation (% of control), % at 5.7 µM | 1,200 compounds, 46% hits | AID 1316;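 active = activation above the solvent-only control well mean plus 3 SD, set per plate batch, cut at about 110% in these data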;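 also: 0% = no luminescence and 100% = median IL-6 plus DMSO wells; higher means more STAT3 reporter activation so hits are non-selective activators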
Numbers without * were called inactive.

For CC(=O)c1sc(Nc2nc3cc4c(cc3s2)OCO4)nc1C the results were Wee1 degr inh -1, APP transl inh -90, NF-kB neuron act 2.9, APP 5'UTR act 91, Hsp70 act 0, STAT1 activator 174*, STAT1 act conf 190*, NFkB act 142* and STAT3 act STAT1c 103.
`O=C(Nc1ccc(NC(=O)C23CC4CC(CC(C4)C2)C3)cn1)c1ccco1` gave Wee1 degr inh 1, APP transl inh -95, NF-kB neuron act 1.8, APP 5'UTR act 95, Hsp70 act 0, STAT1 activator 185*, STAT1 act conf 222*, NFkB act 142* and STAT3 act STAT1c 123*.
O=C1c2ccccc2S(=O)(=O)N1CC1CC(c2ccccc2Cl)=NO1 (configuration not stated) was read as Wee1 degr inh 7, APP transl inh -47, NF-kB neuron act 4.9*, APP 5'UTR act 47, Hsp70 act 0, STAT1 activator 161*, STAT1 act conf 198*, NFkB act 129 and STAT3 act STAT1c 126*.
Screening O=C(NCc1ccc(-c2nc3ccccc3s2)cc1)c1cc2ccccc2o1 returned Wee1 degr inh -1, APP transl inh -31, NF-kB neuron act 1.2, APP 5'UTR act 31, Hsp70 act -1 and STAT1 activator 103.
For CCOC(=O)c1c(C)oc2c1c1c(c3ccccc32)OCN(CCCC(=O)O)C1 the results were Wee1 degr inh 8.
For O=c1c2ccccc2cnn1-c1ccc(Br)cc1 the results were Wee1 degr inh 3, APP transl inh -124, NF-kB neuron act 6.4*, APP 5'UTR act 124, Hsp70 act 0, STAT1 activator 152*, STAT1 act conf 214*, NFkB act 142* and STAT3 act STAT1c 141*.
CCC(C)C1NC(=S)N(Cc2ccccc2)C1=O (configuration not stated) was read as Wee1 degr inh 2, APP transl inh -7, NF-kB neuron act 1.2, APP 5'UTR act 7, Hsp70 act 0 and STAT1 activator 93.
`CC(=O)Nc1cccc(-c2csc(Nc3ccc(Cl)cn3)n2)c1` gave Wee1 degr inh 1, APP transl inh -182, NF-kB neuron act 6.5*, APP 5'UTR act 182*, Hsp70 act 0, STAT1 activator 202*, STAT1 act conf 249*, NFkB act 161* and STAT3 act STAT1c 102.
CCOc1cccc(-c2nc3cc(C)ccc3o2)c1 was read as Wee1 degr inh 1, APP transl inh -64, NF-kB neuron act 1.8, APP 5'UTR act 64, Hsp70 act 0, STAT1 activator 152*, STAT1 act conf 159*, NFkB act 122 and STAT3 act STAT1c 128*.
`O=C(CSc1n[nH]c(=O)[nH]c1=O)c1ccccc1[N+](=O)[O-]` gave Wee1 degr inh 2.
`O=C1/C(=C/c2ccc([N+](=O)[O-])cc2)CCc2ccccc21` gave Wee1 degr inh 8.
Screening O=C(O)c1cccc(CN2C(=O)S/C(=C/c3ccccc3[N+](=O)[O-])C2=O)c1 returned Wee1 degr inh 1.
Screening CCCCOc1ccc(-c2nnc(-c3ccncc3)o2)cc1 returned Wee1 degr inh 0, APP transl inh -77, NF-kB neuron act 1.4, APP 5'UTR act 77, Hsp70 act 0 and STAT1 activator 112.

Assay outcomes (PubChem BioAssay)
